A number with no mark means an inactive call. Records with an inconclusive call do not appear. Calls of active or inactive are those of the source. Calls come from the whole dose curve; as a rule, active = well fitted curve in the direction sought with a large enough effect; inconclusive = small, poorly fitted or top-dose-only effect, or another doubt; inactive = no such curve, though single readings can be large; an effect the other way counts as inactive or inconclusive.

The values that follow come from PubChem BioAssay (NCATS).

The test system of assay [1] is Nanoluciferase (engineered Oplophorus gracilirostris luciferase). Briefly: Primary Nanoluciferase (NLuc) qHTS assay for identification of artifact compounds. (AID 1845222).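 Note: NLuc secreted into diluted conditioned medium of S16 cells.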 Put shortly: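 qHTS format, against NLuc in S16 cell-conditioned medium. Nano-Glo substrate 1:100 was added after 15 min at room temperature. Luminescence was taken after a further 5 min.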
A short description of assay [2]: Quantitative High-Throughput drug screen in 47 multiple myeloma cell lines against the NCATS MIPE library collection: FR4_PLB cell viability assay (AID 1918924; note: nearly all actives have a fitted effect of over 35% in size; note: potency is the fitted concentration of half-maximal effect). Put shortly: (§1)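 Inhibition of cell viability is measured here. Each line was plated at 500 cells per well, treated with MIPE 4.0 drugs, kept 48 hours at 37C, then assayed for ATP content by CellTiter-Glo luminescence.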

The nature of assay [3]: Quantitative High-Throughput drug screen in 47 multiple myeloma cell lines against the NCATS MIPE library collection: Delta47_JCRB cell viability assay (AID 1918925; note: nearly all actives have a fitted effect of over 45% in size; note: potency is the fitted concentration of half-maximal effect). Put shortly: (§2)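 Primary qHTS used for cherry-picking: cells at 500/well, library compounds for 48 h (37C, 5% CO2), luminescent ATP assay.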
Assay [4] in a line: Quantitative High-Throughput drug screen in 47 multiple myeloma cell lines against the NCATS MIPE library collection: EJM_DSMZ cell viability assay (AID 1918926; note: nearly all actives have a fitted effect of over 30% in size; note: potency is the fitted concentration of half-maximal effect). Put shortly: as §2
The nature of assay [5]: Quantitative High-Throughput drug screen in 47 multiple myeloma cell lines against the NCATS MIPE library collection: AMO1_DSMZ cell viability assay (AID 1918927; note: nearly all actives have a fitted effect of over 30% in size; note: potency is the fitted concentration of half-maximal effect). Put shortly:
as §2

The nature of assay [6]: Quantitative High-Throughput drug screen in 47 multiple myeloma cell lines against the NCATS MIPE library collection: ARP1_JJKsccF8 cell viability assay (AID 1918928; note: nearly all actives have a fitted effect of over 40% in size; note: potency is the fitted concentration of half-maximal effect). Put shortly: (§3)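 Here, 48 h treatment with MIPE 4.0 agents at 37 °C preceded an ATP luminescence read. Plating density was 500 cells per well.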
The nature of assay [7]: Quantitative High-Throughput drug screen in 47 multiple myeloma cell lines against the NCATS MIPE library collection: Karpas620_DSMZ cell viability assay (AID 1918959). Note: nearly all actives have a fitted effect of over 30% in size. Note: potency is the fitted concentration of half-maximal effect. Put shortly:
as §1

Assay [8] is described as follows: Quantitative High-Throughput drug screen in 47 multiple myeloma cell lines against the NCATS MIPE library collection: KHM11_PLB cell viability assay (AID 1918962). Note: nearly all actives have a fitted effect of over 35% in size. Note: potency is the fitted concentration of half-maximal effect. Put shortly: as §1
The nature of assay [9]: Quantitative High-Throughput drug screen in 47 multiple myeloma cell lines against the NCATS MIPE library collection: JIM3_ECACC cell viability assay (AID 1918963; note: nearly all actives have a fitted effect of over 35% in size; note: potency is the fitted concentration of half-maximal effect). In short, it runs like this: as §1
Assay [10] in a line: Quantitative High-Throughput drug screen in 47 multiple myeloma cell lines against the NCATS MIPE library collection: JIM1_ECACC cell viability assay (AID 1918964; note: potency is the fitted concentration of half-maximal effect). In short, it runs like this: as §2
The nature of assay [11]: Quantitative High-Throughput drug screen in 47 multiple myeloma cell lines against the NCATS MIPE library collection: INA6_PLB cell viability assay (AID 1918965; note: nearly all actives have a fitted effect of over 55% in size; note: potency is the fitted concentration of half-maximal effect). Put shortly:
(§4)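 qHTS of the MIPE 4.0 collection: 500 myeloma cells/well, 48 h drug exposure at 37C in 5% CO2, then CellTiter-Glo for 5 min at room temperature before luminescence reading.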

Assay [12] is described as follows: Quantitative High-Throughput drug screen in 47 multiple myeloma cell lines against the NCATS MIPE library collection: H1112_PLB cell viability assay (AID 1918967; note: nearly all actives have a fitted effect of over 30% in size; note: potency is the fitted concentration of half-maximal effect). In short, it runs like this:
as §2

The nature of assay [13]: Quantitative High-Throughput drug screen in 47 multiple myeloma cell lines against the NCATS MIPE library collection: Karpas25_ECACC cell viability assay (AID 1918968; note: nearly all actives have a fitted effect of over 35% in size; note: potency is the fitted concentration of half-maximal effect). Put shortly: as §2
Assay [14] is described as follows: Quantitative High-Throughput drug screen in 47 multiple myeloma cell lines against the NCATS MIPE library collection: KMS27_JCRB cell viability assay (AID 1918970). The settings on record: KMS27 myeloma cells, CellTiter-Glo ATP viability, 48 h; viability (% of DMSO): at 45.8 µM (top of the series). In short, it runs like this: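 Each line is seeded at 500 cells per well and treated with library compounds for 48 hours under 37 °C, 5% CO2. CellTiter-Glo is then added for 5 min at room temperature before median relative luminescence is recorded.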
A general note: Cellular ATP, detected with luciferase, serves as a proxy for viable cell number.

Assay [15] in a line: Quantitative High-Throughput drug screen in 47 multiple myeloma cell lines against the NCATS MIPE library collection: KMS12BM_JCRB cell viability assay (AID 1918971). Put shortly: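 Viability readout: CellTiter-Glo luminescence following 5 min room-temperature incubation with reagent. Prior exposure: 48 h, 37C, humidified 5% CO2, 500 cells per well.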
A short description of assay [16]: Quantitative High-Throughput drug screen in 47 multiple myeloma cell lines against the NCATS MIPE library collection: KMM1_JCRB cell viability assay (AID 1918960). Note: nearly all actives have a fitted effect of over 30% in size. Note: potency is the fitted concentration of half-maximal effect. Put shortly:
as §3

The nature of assay [17]: Quantitative High-Throughput drug screen in 47 multiple myeloma cell lines against the NCATS MIPE library collection: ARD_JJKsccE7 cell viability assay (AID 1918929; note: potency is the fitted concentration of half-maximal effect). Put shortly:
as §2

The nature of assay [18]: Quantitative High-Throughput drug screen in 47 multiple myeloma cell lines against the NCATS MIPE library collection: Karpas417_ECACC cell viability assay (AID 1918961). Note: potency is the fitted concentration of half-maximal effect. The settings on record: Karpas417 myeloma viability, CellTiter-Glo ATP luminescence, 48 h; viability (% of DMSO): at 45.8 µM (top of the series). Put shortly: as §4
The nature of assay [19]: Quantitative High-Throughput drug screen in 47 multiple myeloma cell lines against the NCATS MIPE library collection: JJN3_DSMZ cell viability assay (AID 1918966; note: potency is the fitted concentration of half-maximal effect; nearly all actives have a fitted effect of over 50% in size). In short, it runs like this:
as §2

In the case of `NC(=O)c1noc([C@H](CCCC2CCCCC2)CC(=O)NO)n1`, in [1], the Potency result was “inactive”. For the same compound, the Potency in [2] was 6.62 µM (active); in assay [3], 9.35 µM (active); in assay [4], 14.8 µM (active); in assay [5] it was 4.18 µM (active); in [6] it was 14.8 µM (active); in assay [7], 7.43 µM (active). The Potency in assay [8] is 20.9 µM (active); in [9] it was 23.5 µM (active); in assay [10] it was 5.9 µM (active); in assay [11] it was 14.8 µM (active); in assay [12] it was 16.6 µM (active); in assay [13], 14.8 µM (active). Also, the Potency in [14] and in assay [15] was 7.43 µM (active) in each case.

Regarding `CCCCC(F)(F)[C@@]1(O)CC[C@H]2[C@H](CC(=O)[C@@H]2CCCCCCC(=O)O)O1`, the Potency entry in assay [1], in [2], in [3], in assay [4], in assay [5] and in assay [6] was “inactive” each time. In addition, the Potency result in [7], in assay [16], in assay [8], in [11] and in assay [12] was “inactive” in each case.

With `O=C(c1ccc(C(=O)N2CCC(N3CCCC3)CC2)c(Nc2ccccc2)c1)N1CCC(N2CCCC2)CC1`, the Potency entry in assay [1], in [2], in assay [3], in [5], in assay [17] and in assay [7] was “inactive” each time. For the same compound, the Potency result in assay [16], in assay [8], in [9] and in assay [13] was “inactive” throughout. The Potency was 14.8 µM (active) in assay [4] and 5.26 µM (active) in assay [6].

Consider `COc1nccc(-c2c(-c3ccc(F)cc3)ncn2C2CCC(O)CC2)n1` (stereo not given), for which the Potency result in assay [1], in assay [2], in [7], in assay [16] and in assay [9] was “inactive” in each case. The Potency is 8.3 nM (active) in [17], 13.2 µM (active) in assay [11] and 20.9 µM (active) in [15].

With `Cn1c(=O)c(-c2c(Cl)cccc2Cl)cc2cnc(Nc3cccc(C(=O)O)c3)nc21`, the Potency entry in assay [1], in assay [3] and in [13] was “inactive” each time. Besides, the Potency in assay [2] was 5.26 µM (active); in assay [5], 0.469 µM (active); in [17], 469 nM (active); in assay [7], 1.48 µM (active); in assay [18], 59 nM (active); in assay [10], 0.0264 µM (active). The Potency is 4.18 µM (active) in [19] and 0.526 µM (active) in assay [14].

For the compound `CC[C@H](CC#N)OC(=O)N[C@@H](C)c1cccc(NC(=O)Nc2ccc(-c3cnco3)c(OC)c2)c1`, the Potency entry in [1] was “inactive”. Moreover, the Potency is 1.48 µM (active) in assay [2]; 11.8 µM (active) in assay [4]; 0.418 µM (active) in [5]; 14800 nM (active) in [17]; 18.7 µM (active) in assay [7]; 0.418 µM (active) in assay [16]. In addition, the Potency in assay [9] is 1.32 µM (active); in [10], 13.2 µM (active); in [11], 1.05 µM (active); in [12], 1.66 µM (active); in [14], 14.8 µM (active); in [15], 1.48 µM (active).

For `CNC1CCC(N(Cc2cccc(-c3ccncc3)c2)C(=O)c2sc3ccccc3c2Cl)CC1` (stereo not given), the Potency result in [1] was “inactive”. The Potency is 20.9 µM (active) in [2]; 7.43 µM (active) in [3]; 18.7 µM (active) in assay [5]; 16.6 µM (active) in assay [7]; 18.7 µM (active) in assay [16]; 8.33 µM (active) in assay [8]. Besides, the Potency in [10] is 14.8 µM (active); in assay [11], 7.43 µM (active); in [19], 18.7 µM (active); in [12] it was 14.8 µM (active); in [14], 18.7 µM (active); in assay [15] it was 18.7 µM (active).

In the case of `C[C@@H](NC(=O)c1ncnc(N)c1Cl)c1ncc(C(=O)Nc2cc(C(F)(F)F)c(Cl)cn2)s1`, the Potency result in assay [1] and in assay [4] was “inactive” throughout. Moreover, the Potency in assay [2] is 14.8 µM (active); in [7] it was 26.4 µM (active); in assay [8], 5.26 µM (active); in assay [9] it was 13.2 µM (active); in assay [19], 18.7 µM (active).
